This is an account of results in PubChem BioAssay AID778 (Sanford-Burnham Center for Chemical Genomics, 2007).

Hit rate of the full screen: of about 96,000 compounds, about 20,000 (21%) were called active.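 How the source made its calls: active means CYP2C19 inhibition above a set limit at 5 µM in the primary screen (cut at about 50% in these data); inactive means the rest.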 A selection follows.

In the assay the target is Cytochrome P450 2C19 (Homo sapiens) (UniProt P33261). The experiment in a line: blockers of cytochrome P450 2C19 activity – biochemical, luminescence, ADME assay, primary screen (AID 778).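 Further: plate controls were negative control wells for no effect and 2.5 mM tranylcypromine positive control for full effect.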 As to conditions: CYP2C19 Supersomes, luciferin-H EGE luminescence, 30 min; at 5 µM; hits give high values.
Chain of Cytochrome P450 2C19 (Homo sapiens) (P33261 whole entry, looked up): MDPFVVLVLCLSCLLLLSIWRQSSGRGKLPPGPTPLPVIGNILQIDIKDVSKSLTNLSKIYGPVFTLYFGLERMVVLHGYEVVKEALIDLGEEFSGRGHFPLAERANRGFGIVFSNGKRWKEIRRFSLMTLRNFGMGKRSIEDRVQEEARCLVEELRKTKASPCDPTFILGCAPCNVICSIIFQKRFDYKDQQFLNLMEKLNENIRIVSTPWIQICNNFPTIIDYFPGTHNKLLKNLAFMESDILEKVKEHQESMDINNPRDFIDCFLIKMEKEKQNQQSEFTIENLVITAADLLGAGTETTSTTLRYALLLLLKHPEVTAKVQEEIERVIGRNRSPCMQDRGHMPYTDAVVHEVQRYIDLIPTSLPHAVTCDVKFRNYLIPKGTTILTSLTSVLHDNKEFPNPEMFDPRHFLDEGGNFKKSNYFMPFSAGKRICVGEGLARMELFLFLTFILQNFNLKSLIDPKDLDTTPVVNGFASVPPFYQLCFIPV
As to `COCCCNC(=O)Cn1cc(C(=O)C2CC2)c2ccccc21`, the inhibition is 32.1% (inactive).
The same measure for `CCC(=O)OCc1c(C(F)(F)F)nn(C)c1Oc1cccc(C(F)(F)F)c1`: 57.7% (active); for `CCOC(=O)N1CCN(S(=O)(=O)c2cc3c(cc2C)NC(=O)CO3)CC1`: 12.1% (inactive); for `COc1ccc(N(Cc2cc3cc(OC)ccc3[nH]c2=O)S(C)(=O)=O)cc1`: 18.7% (inactive).
`CCCOC(=O)Cc1c(O)c2ccccc2[nH]c1=O`: the inhibition was -12.3% (inactive).
`CCCCOC(=O)Cn1c(=O)n(CC(=O)OCCCC)c2cc(C)ccc21`: the inhibition is 55.8% (active).
Then `COc1ccc(CN2C(=O)CN=C2Nc2ccc(C)cc2C)cc1`, with 82.7% (active).
In the case of `CCOC(=O)C1CCN(C(=O)C2CCN(S(=O)(=O)c3c(C)noc3C)CC2)CC1`, the inhibition was 14.7% (inactive).
In the case of `O=C(CC1Oc2ccccc2NC1=O)NCCCN1CCN(Cc2ccccc2)CC1` (stereo not drawn), the inhibition is -1.2% (inactive).
The same measure for `O=c1onc(-c2cccs2)n1Cc1ccccc1`: 79.9% (active); for `Cc1nn(C)cc1C(=O)NNC(=S)Nc1ccc(Cl)cc1`: 8.5% (inactive); for `COc1cccc(C(=O)NNC(=O)c2ccccc2Br)c1`: 8.8% (inactive).
The same measure for `OCCNCCCCOc1ccccc1F`: -2.2% (inactive).
The same measure for `Cc1nc2c(-c3ccc(F)cc3)c(C)nn2c(C)c1CCC(=O)N1CCN(c2ccccn2)CC1`: 54.1% (active); for `Cc1c(C#N)c(NC(=O)c2ccccc2)n(Cc2ccccc2)c1C`: 22.6% (inactive); for `Cc1ccc(Oc2ccc3c(c2)C(=O)N(c2cccc4cccnc24)C3=O)cc1`: -1.5% (inactive).
For `COc1ccccc1-n1cnc2cc(C(=O)NCC3CCCO3)ccc21` (stereo not drawn), the inhibition was 13.8% (inactive).
Then `CCOc1ccc(N(CC(=O)NCc2ccc(OC)cc2)S(=O)(=O)c2c(C)noc2C)cc1`, with 15.3% (inactive); and `Cc1ccc(-c2nn(C(C)(C)C)c3ncnc(N)c23)cc1`, with 38.5% (inactive).
In the case of `Cc1cc(C)n2nc(C(=O)NC(C)(C)C)nc2n1`, the inhibition is -2.8% (inactive).
On to `O=C(Nc1ccc2c(c1)OCO2)C1CC(c2c(F)cccc2Cl)=NO1` (stereo not drawn), for which the inhibition is 92.7% (active).
Then `COc1ccc(OC)c(NC(=O)CN2CCN(C(=O)c3ccco3)CC2)c1`, with 8.8% (inactive); and `COc1ccccc1N1CCN(C(=O)Cn2nnc(-c3cccs3)n2)CC1`, with 46.2% (inactive).
Regarding `CC(C)c1nc(-c2ccccn2)no1`, the inhibition was -3.1% (inactive).
As for `CC(Nc1nc(N2CCCC2)nc2ccccc12)c1ccccc1` (stereo not drawn), the inhibition is 15.5% (inactive).
The same measure for `Cc1nc2c(-c3ccccc3)c(C)[nH]n2c(=O)c1Cl`: -1% (inactive); for `COc1cccc(N=c2oc3c(C)ncc(CO)c3cc2C(N)=O)c1`: 21.1% (inactive); for `CCCCC(=O)Nc1ccc2c(c1)C(=O)NC2=O`: -10.8% (inactive).
As for `CCC1C(C#N)=C(SC)NC2=C1C(=O)CC(C)(C)C2` (stereo not drawn), the inhibition was 12.7% (inactive).
Consider `O=C(Nc1ccc(F)c(Cl)c1)C1CCN(S(=O)(=O)c2cccnc2)CC1`, for which the inhibition was 41.7% (inactive).
`O=C1CN(c2nc(-c3ccccc3)c3cc(Br)ccc3n2)c2ccccc2N1`: the inhibition was -14.1% (inactive).
For `CCCCNC(=O)C1CCCN(S(=O)(=O)c2ccc(S(=O)(=O)NCC(C)C)cc2)C1` (stereo not drawn), the inhibition is 6.5% (inactive).
Then `COC(=O)c1cccc(NC(=O)CSc2nc(C)cc(=O)[nH]2)c1`, with 20.8% (inactive).
The same measure for `CCOc1cc(CNCCN(C)C)c(Cl)cc1OCC(=O)NCCc1ccccc1`: -1.1% (inactive); for `O=C(O)CCN1C(=O)CC2(CCCCC2)C1=O`: -6.7% (inactive); for `CCN(CC(=O)NC(C)C)C(=O)CCNC(=O)c1ccc(Cl)cc1`: 10.5% (inactive).
Turning to `O=C(c1ccc2c(c1)OCO2)N1CCN(C(=O)c2ccco2)CC1`, the inhibition was 17% (inactive).
Then `Cn1c(=O)n(C)c2cc(S(=O)(=O)N3CCCc4ccccc43)ccc21`, with 98.7% (active); and `CCc1ccc(Nc2ncc3c(n2)CC(c2ccco2)CC3=O)cc1` (stereo not drawn), with 1% (inactive).
The same measure for `Cc1ccccc1OC/C(O)=C(\C#N)c1nc2ccccc2[nH]1`: 38.3% (inactive); for `CCN(CC(=O)Nc1ccccc1OC)C(=O)Cn1cnc2ccccc2c1=O`: 1.7% (inactive).
For the compound `CCN(CC(=O)NCc1cccs1)c1nnnn1-c1ccccc1`, the inhibition was 27.1% (inactive).
Then `Cc1ccc(-c2cnc(NC(=O)CCC(=O)N(C)Cc3ccccc3)n2C)cc1`, with 1% (inactive).
The same measure for `Cn1ncc2c(Nc3cccc4ccccc34)ncnc21`: 12.9% (inactive); for `CCCSc1nc2c(c(=O)[nH]c(=O)n2C)n1CCc1ccccc1`: 26% (inactive); for `Cc1c(Br)c([N+](=O)[O-])nn1C(C)C(=O)Nc1nccs1` (stereo not drawn): 37.1% (inactive).
`CC(C)(C)c1ccc(C(=O)CSc2ncn[nH]2)cc1`: the inhibition is 23% (inactive).
For `O=c1oc2c(Cl)cc(Cl)cc2cc1-c1nnc(Nc2ccccc2F)s1`, the inhibition was -3.7% (inactive).
The same measure for `N#C/C(=C1\CCCN1)c1nc(-c2ccccc2)cs1`: 54.2% (active).
The same measure for `CCOC(=O)C1=C(CSc2nccn2C)NC(=O)NC1c1ccc(OC)cc1` (stereo not drawn): 31.3% (inactive); for `CCCCN(C)C(=O)c1ccc2c(c1)N(CC)C(=O)c1ccccc1S2(=O)=O`: 22.5% (inactive).
With `CCOC(=O)CSc1nnc(CNC(=O)c2ccco2)n1-c1ccc(F)cc1`, the inhibition is -4.9% (inactive).
The same measure for `CC1COC2C(O1)N(S(C)(=O)=O)CCN2S(C)(=O)=O` (stereo not drawn): -4.9% (inactive); for `COCCNC(=O)Cn1cc2c(n1)CCCCC2`: -6.8% (inactive).
Then `CC1CCN(CC(=O)c2c[nH]c3ccccc23)CC1`, with 12.2% (inactive).
In the case of `CC(=O)N1CSCC1C(=O)O` (stereo not drawn), the inhibition was 2.2% (inactive).
Take `Cn1c(=O)c2c(n(Cc3ccccc3)c1=O)NC(=O)C2CC(=O)N1CCc2ccccc2C1` (stereo not drawn): the inhibition was -9.3% (inactive).
Then `C(=N\n1cnnc1)/c1cccnc1`, with -5.3% (inactive); and `O=C(CSc1nc2ccccc2o1)N1c2ccccc2Sc2ccc(Cl)cc21`, with 36.4% (inactive); and `COc1ccccc1-c1nnc(SCC(=O)Nc2ccccc2)o1`, with 69.7% (active).
The same measure for `O=C(Nc1ccc2c(c1)OCCO2)c1ccc(Cl)c(S(=O)(=O)N2CCCCC2)c1`: 96.4% (active).
Then `O=C(C1CCCO1)N1CCC(c2nc3ccccc3[nH]2)CC1` (stereo not drawn), with 20.9% (inactive); and `COc1ccc(-c2cc(C(F)(F)F)nc(S(C)(=O)=O)n2)cc1OC`, with 12.6% (inactive); and `CC(C)C(NC(=O)c1ccc(Cl)cc1)C(=O)O` (stereo not drawn), with -19.4% (inactive).
Consider `CCOC(=O)CSc1nnc(CNc2ccc(F)cc2)o1`, for which the inhibition is 56.5% (active).
Then `CCCNC(=O)Nc1ccccc1C(=O)Nc1ccc(OC)cc1`, with 40.1% (inactive).
The same measure for `Cn1cnc2c1c(=O)n(Cc1c(Cl)cccc1Cl)c(=O)n2C`: 49.5% (inactive); for `CC(=O)Nc1nonc1-c1nc2ccccc2n1Cc1ccccn1`: -7.6% (inactive); for `CCOC(=O)N1CCN(C(=O)c2n[nH]c(=O)c3ccccc23)CC1`: -2.6% (inactive).
On to `Cc1ccc(C(=O)c2c(NC(=O)c3ccncc3)sc3c2CCCC3)cc1`, for which the inhibition is 28.7% (inactive).
The same measure for `CCCn1c(C)cc(C(=O)COC(=O)c2c(C)nn(-c3ccccc3)c2C)c1C`: 88.6% (active); for `COc1ccc(C(=O)Nc2ccc3c(c2)OCO3)cc1OC`: 39.8% (inactive).
Take `O=C(c1c(Cl)nc2sccn12)N1CCCc2ccccc21`: the inhibition was 91.5% (active).
In the case of `CC(=O)Nc1ccc(S(=O)(=O)Nc2nc3n(n2)C(c2ccccc2)CC(=O)N3)cc1` (stereo not drawn), the inhibition is -6% (inactive).
Turning to `CN(C)Cc1c(C#N)c2ccccc2n1C`, the inhibition was -0.3% (inactive).
Regarding `COc1ccc(-c2nc(-c3ccccc3)no2)c(OC)c1`, the inhibition was 12.8% (inactive).
Then `S=C1NC(c2ccccc2)=NCN1c1ccc(Br)cc1`, with 52.3% (active).
Turning to `COc1ccc(N(CC(=O)NC(C)(C)C)C(=O)c2ccco2)cc1`, the inhibition is -6.7% (inactive).
Then `CCN1CCc2c(C#N)c(NCc3ccccc3)nc(NCCO)c2C1`, with 9% (inactive); and `O=P(c1cccs1)(c1cccs1)c1cccs1`, with 7.9% (inactive).
Then `O=C(CNC(=O)c1ccco1)OCC(=O)c1ccccc1`, with 17.9% (inactive).
Consider `O=c1c2ccccc2nnn1CSc1nnnn1-c1ccccc1`, for which the inhibition was 74.2% (active).
Turning to `COc1ccc(-c2csc(N3CCN(Cc4ccc5c(c4)OCO5)CC3)n2)cc1`, the inhibition was -20.9% (inactive).
The same measure for `CC(=O)Nc1cccc(/C(C)=N/NC(=O)c2ccccc2Cl)c1`: 10.9% (inactive); for `COCCN(C(=O)c1ccco1)c1nnc(-c2ccc(OC)cc2)s1`: 24% (inactive); for `COc1ccc2[nH]cc(/C=C(/C#N)S(=O)(=O)c3ccccc3)c2c1`: 99.8% (active).
Regarding `COc1cccc(C2/C(=C(/O)c3ccc(F)cc3)C(=O)C(=O)N2CCN(C)C)c1` (stereo not drawn), the inhibition is 5.9% (inactive).
With `COC(=O)c1ccccc1Sc1c(/C=N/OCc2ccc(Cl)cc2)c(C(F)(F)F)nn1C`, the inhibition is 72.6% (active).
The same measure for `CC(=O)c1c(N2CCOCC2)nc(=S)n(Cc2ccccc2)c1C`: 12.8% (inactive).
Then `CC(C)n1c(C(O)c2ccccc2)nc2ccccc21` (stereo not drawn), with 67.7% (active).
Then `O=C(NCc1ccco1)c1cc(-c2cccnc2)nc2ccc(Cl)cc12`, with 0.7% (inactive); and `Cc1cccc(NC(=O)c2sc3nc4c(c(-c5ccco5)c3c2N)CCC4)c1`, with 13.8% (inactive); and `Cc1cccc(NC(=O)c2cc(N3C(=O)CCC3=O)ccc2Cl)n1`, with 14.7% (inactive).
In the case of `CCCNC(=O)c1ccc(Cl)c(Cl)c1`, the inhibition was -2.2% (inactive).
Turning to `CSc1cccc(NC(=O)CSc2ccccc2)c1`, the inhibition is 83.5% (active).
Then `COC(=O)c1ccc(Cc2ccccc2)o1`, with -1.3% (inactive).
The same measure for `CCC(=O)c1c[nH]c(C(=O)NCC2CCCO2)c1` (stereo not drawn): -4.8% (inactive); for `O=C(CS(=O)(=O)Cc1ccccc1)NCC1CCCO1` (stereo not drawn): -6.7% (inactive).
